Experiments:
Test in all cases: DAPPL (digital affinity profiling via proximity ligation, sequencing); 10 mM Tris-HCl pH 7.5, 50 mM NaCl, 1 mM DTT, 4% glycerol, room temperature, 30 min; GST-TFs on glutathione beads, 16-mer random dsDNA library, 0.1% formaldehyde crosslink after washing; high values mean tight binding
Settings in all cases: protein: recombinant; tags: N-terminal GST; dsDNA, one strand shown
FLI1 = target: T1, FLI1 (Homo sapiens, UniProt Q01543 1-452)
T1 sequence: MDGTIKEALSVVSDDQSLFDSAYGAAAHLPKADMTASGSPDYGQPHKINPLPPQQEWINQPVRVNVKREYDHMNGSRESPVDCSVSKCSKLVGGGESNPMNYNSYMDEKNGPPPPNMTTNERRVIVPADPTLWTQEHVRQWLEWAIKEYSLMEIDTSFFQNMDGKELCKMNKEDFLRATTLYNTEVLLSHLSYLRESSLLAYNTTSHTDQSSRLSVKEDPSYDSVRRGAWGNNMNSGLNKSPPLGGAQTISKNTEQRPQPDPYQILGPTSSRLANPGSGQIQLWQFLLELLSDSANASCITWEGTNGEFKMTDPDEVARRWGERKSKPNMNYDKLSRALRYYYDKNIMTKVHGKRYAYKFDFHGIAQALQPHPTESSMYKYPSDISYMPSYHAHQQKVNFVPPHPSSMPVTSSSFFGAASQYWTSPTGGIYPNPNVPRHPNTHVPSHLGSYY
Outline: (§1)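 Human transcription factors were made in yeast as GST fusions, captured on glutathione beads and barcoded with DNA. With a tag-only sample included, the pool was incubated with 200 nmole of a random double-stranded 16-mer DNA library in Tris/NaCl/DTT/glycerol buffer at room temperature for 30 min, then crosslinked with 0.1% formaldehyde after washing, ligated by proximity, amplified and sequenced. For binding signal, each hexamer's read frequency for a factor is divided by its frequency for the tag-only sample.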

ELK1 = target: T2, ELK1 (Homo sapiens, UniProt P19419 1-428)
T2 sequence: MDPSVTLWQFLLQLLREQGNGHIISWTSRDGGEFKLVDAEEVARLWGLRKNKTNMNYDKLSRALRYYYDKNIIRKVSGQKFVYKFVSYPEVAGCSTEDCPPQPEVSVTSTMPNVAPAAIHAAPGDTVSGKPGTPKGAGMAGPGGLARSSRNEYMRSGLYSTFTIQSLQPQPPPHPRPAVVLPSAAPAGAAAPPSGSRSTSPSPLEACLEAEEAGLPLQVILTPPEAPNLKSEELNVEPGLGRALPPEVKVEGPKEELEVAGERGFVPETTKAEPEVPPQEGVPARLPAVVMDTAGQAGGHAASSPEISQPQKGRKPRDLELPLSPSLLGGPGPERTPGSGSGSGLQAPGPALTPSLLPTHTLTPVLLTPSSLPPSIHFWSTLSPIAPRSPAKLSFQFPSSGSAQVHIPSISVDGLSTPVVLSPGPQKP
Outline: as §1

GABPA = target: T3, GABPA (Homo sapiens, UniProt Q06546 1-454)
T3 sequence: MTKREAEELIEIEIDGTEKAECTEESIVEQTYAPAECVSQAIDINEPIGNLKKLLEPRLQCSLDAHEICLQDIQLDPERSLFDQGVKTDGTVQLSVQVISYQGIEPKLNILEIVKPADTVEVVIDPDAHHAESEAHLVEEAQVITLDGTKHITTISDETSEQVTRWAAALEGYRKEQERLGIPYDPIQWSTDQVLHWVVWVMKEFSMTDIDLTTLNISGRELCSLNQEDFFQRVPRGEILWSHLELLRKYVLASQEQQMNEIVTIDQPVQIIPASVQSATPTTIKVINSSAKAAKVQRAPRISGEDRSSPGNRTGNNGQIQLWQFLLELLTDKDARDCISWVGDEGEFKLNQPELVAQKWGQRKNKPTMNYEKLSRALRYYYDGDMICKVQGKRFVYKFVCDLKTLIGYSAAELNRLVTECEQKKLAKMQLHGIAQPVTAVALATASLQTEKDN
Outline: as §1

ERG = target: T4, ERG (Homo sapiens, UniProt P11308 1-479)
T4 sequence: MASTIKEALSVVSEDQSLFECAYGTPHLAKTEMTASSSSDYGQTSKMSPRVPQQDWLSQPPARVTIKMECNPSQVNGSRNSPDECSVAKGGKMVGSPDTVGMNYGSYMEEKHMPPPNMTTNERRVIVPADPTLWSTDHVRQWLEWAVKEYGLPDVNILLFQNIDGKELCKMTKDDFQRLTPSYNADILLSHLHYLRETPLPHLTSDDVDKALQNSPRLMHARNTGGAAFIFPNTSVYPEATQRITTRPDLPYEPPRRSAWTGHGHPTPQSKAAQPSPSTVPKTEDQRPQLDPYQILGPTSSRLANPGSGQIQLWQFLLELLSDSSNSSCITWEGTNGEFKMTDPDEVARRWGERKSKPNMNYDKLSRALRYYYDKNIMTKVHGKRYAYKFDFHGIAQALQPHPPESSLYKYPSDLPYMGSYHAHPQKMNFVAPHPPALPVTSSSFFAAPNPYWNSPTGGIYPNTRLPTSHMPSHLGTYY
Outline: as §1

ELF1 = ELF1 (Homo sapiens, UniProt P32519 1-619)
ELF1, sequence (P32519 whole entry): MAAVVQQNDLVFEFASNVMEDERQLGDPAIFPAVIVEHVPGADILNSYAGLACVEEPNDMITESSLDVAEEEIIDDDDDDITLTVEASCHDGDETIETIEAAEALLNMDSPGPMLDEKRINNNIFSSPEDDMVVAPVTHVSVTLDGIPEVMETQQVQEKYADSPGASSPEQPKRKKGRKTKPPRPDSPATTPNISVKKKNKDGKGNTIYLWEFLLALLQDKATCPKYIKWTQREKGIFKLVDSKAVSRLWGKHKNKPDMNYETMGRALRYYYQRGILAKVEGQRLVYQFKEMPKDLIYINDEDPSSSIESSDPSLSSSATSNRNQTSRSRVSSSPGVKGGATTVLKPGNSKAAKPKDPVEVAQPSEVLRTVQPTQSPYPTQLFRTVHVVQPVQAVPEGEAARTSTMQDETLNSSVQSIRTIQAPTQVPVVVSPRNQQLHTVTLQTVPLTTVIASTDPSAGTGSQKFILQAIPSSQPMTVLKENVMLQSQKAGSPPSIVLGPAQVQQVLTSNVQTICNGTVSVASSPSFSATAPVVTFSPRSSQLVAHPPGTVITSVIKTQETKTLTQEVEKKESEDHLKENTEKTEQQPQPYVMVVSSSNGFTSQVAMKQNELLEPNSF
Outline: as §1

EHF = target: T5, EHF (Homo sapiens, UniProt Q9NZC4 1-300)
T5 sequence: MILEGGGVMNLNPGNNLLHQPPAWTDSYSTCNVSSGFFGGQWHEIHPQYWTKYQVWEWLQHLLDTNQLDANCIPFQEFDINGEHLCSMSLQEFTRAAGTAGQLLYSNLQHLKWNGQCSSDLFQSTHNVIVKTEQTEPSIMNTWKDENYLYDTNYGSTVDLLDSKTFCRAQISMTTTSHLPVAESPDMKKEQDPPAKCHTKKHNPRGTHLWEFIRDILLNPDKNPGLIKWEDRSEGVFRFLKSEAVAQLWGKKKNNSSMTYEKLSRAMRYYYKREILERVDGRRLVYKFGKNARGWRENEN
Outline: as §1

SPI1 = SPI1 (Homo sapiens, UniProt P17947 1-270)
Outline: as §1

SPIB = SPIB (Homo sapiens, UniProt Q01892 1-262)
SPIB, sequence (Q01892 whole entry): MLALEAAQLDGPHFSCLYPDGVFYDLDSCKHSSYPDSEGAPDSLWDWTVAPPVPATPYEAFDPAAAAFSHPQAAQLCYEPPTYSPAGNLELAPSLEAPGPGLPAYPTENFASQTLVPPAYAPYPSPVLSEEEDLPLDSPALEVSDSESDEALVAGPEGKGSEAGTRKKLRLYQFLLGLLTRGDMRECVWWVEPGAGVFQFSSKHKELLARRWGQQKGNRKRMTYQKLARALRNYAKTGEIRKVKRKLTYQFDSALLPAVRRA
Outline: as §1

ELK3 = target: T6, ELK3 (Homo sapiens, UniProt P41970 1-407)
T6 sequence: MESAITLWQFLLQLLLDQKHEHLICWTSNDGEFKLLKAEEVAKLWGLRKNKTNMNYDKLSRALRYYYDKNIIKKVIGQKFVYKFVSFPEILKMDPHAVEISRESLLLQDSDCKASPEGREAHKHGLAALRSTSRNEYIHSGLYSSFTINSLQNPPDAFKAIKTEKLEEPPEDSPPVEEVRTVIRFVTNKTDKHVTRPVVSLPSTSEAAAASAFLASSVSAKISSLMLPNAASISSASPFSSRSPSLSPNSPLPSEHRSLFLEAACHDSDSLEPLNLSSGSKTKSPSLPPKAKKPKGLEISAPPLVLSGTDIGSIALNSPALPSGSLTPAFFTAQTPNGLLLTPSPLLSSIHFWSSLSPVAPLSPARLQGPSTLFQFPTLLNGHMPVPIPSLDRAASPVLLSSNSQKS
Outline: as §1

FEV = target: T7, FEV (Homo sapiens, UniProt Q99581 1-238)
T7 sequence: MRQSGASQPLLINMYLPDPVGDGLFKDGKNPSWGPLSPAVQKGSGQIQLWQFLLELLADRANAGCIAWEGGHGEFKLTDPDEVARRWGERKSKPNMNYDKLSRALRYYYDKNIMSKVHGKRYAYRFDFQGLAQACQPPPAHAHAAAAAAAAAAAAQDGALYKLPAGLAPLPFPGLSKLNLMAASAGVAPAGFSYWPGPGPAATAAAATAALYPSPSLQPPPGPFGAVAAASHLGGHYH
Outline: as §1

ETV5 = ETV5 (Homo sapiens, UniProt P41161 1-510)
ETV5, sequence (P41161 whole entry): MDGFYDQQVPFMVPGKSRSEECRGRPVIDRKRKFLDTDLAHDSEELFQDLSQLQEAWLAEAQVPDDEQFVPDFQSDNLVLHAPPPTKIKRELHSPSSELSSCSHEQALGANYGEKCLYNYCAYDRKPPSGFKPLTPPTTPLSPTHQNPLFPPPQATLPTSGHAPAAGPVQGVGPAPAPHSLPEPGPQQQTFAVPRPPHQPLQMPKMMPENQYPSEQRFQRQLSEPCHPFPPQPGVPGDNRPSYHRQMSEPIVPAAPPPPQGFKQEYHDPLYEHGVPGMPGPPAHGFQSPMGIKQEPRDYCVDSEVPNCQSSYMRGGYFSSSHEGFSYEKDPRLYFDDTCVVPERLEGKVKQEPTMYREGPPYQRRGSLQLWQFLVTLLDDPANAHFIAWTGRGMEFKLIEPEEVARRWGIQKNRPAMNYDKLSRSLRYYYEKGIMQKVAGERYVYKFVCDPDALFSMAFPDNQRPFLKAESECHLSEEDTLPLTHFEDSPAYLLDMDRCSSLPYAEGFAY
Outline: as §1

SPIC = target: T8, SPIC (Homo sapiens, UniProt Q8N5J4 1-248)
T8 sequence: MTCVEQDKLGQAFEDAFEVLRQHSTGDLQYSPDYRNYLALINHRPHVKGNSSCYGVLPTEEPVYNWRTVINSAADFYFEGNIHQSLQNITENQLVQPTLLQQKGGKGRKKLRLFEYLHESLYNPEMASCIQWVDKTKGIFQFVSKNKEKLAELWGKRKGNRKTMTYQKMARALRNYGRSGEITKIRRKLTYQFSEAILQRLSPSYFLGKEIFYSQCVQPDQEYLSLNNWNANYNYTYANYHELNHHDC
Outline: as §1

ELF4 = ELF4 (Homo sapiens, UniProt Q99607 1-663)
ELF4, sequence (Q99607 whole entry): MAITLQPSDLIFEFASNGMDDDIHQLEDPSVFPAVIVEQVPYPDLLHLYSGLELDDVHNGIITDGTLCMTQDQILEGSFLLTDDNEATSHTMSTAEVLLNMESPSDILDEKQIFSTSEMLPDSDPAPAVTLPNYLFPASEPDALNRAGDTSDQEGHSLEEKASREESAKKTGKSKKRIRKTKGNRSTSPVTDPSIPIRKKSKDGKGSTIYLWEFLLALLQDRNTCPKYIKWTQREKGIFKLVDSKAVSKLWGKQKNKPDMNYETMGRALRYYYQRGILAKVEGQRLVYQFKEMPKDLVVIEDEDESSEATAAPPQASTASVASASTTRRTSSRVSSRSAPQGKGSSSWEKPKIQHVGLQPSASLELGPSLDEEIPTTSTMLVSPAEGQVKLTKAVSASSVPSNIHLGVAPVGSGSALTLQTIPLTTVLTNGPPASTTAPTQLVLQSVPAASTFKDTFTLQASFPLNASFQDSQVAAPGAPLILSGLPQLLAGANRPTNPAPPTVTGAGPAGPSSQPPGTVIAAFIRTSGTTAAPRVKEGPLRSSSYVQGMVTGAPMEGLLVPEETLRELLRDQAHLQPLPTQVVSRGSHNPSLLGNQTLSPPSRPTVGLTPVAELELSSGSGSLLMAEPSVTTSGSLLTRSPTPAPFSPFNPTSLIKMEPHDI
Outline: as §1

ELK4 = target: T9, ELK4 (Homo sapiens, UniProt P28324-2 1-405)
T9 sequence: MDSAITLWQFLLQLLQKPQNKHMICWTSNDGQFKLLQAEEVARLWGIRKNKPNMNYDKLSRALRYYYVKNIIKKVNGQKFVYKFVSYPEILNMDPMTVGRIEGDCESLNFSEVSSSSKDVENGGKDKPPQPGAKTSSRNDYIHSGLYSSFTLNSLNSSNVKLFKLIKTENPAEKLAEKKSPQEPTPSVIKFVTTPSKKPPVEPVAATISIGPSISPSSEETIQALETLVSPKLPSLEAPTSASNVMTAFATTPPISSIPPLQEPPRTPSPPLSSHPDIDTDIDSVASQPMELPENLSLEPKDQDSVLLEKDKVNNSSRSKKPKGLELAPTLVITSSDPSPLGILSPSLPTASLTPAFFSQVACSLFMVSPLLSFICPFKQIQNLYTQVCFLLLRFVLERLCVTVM
Outline: as §1

ETV2 = target: T10, ETV2 (Homo sapiens, UniProt O00321 1-342)
T10 sequence: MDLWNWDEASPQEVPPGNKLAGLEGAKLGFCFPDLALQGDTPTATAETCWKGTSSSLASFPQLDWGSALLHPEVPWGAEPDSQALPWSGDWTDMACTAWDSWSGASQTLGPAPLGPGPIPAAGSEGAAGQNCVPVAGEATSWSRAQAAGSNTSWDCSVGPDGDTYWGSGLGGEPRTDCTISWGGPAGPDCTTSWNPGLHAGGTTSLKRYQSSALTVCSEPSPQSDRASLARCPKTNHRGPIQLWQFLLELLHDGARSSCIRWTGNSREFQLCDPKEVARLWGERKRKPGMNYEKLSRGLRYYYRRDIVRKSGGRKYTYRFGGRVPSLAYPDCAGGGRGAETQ
Outline: as §1

ELF3 = target: T11, ELF3 (Homo sapiens, UniProt P78545 1-371)
T11 sequence: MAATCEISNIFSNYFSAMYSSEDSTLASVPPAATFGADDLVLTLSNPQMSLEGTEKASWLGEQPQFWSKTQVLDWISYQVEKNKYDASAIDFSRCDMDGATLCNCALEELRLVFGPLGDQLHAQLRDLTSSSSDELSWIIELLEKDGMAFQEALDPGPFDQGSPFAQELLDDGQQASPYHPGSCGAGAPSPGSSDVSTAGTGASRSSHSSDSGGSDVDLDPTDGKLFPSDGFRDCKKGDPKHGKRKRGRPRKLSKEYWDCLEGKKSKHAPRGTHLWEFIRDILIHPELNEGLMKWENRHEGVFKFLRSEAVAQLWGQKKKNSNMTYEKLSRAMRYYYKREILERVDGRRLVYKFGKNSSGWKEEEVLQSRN
Outline: as §1

CRX = CRX (Homo sapiens, UniProt O43186 1-299)
CRX, sequence (O43186 whole entry): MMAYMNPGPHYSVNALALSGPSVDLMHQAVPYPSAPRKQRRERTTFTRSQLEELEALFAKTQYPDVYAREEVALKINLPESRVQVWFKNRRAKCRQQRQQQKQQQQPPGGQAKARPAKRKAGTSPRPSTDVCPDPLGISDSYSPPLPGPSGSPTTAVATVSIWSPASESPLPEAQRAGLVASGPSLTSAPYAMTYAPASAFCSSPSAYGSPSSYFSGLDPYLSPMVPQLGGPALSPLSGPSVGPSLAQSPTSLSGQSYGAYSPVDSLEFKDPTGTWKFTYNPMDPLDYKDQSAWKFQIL
Outline: as §1

ETV1 = ETV1 (Homo sapiens, UniProt P50549 1-477)
ETV1, sequence (P50549 whole entry): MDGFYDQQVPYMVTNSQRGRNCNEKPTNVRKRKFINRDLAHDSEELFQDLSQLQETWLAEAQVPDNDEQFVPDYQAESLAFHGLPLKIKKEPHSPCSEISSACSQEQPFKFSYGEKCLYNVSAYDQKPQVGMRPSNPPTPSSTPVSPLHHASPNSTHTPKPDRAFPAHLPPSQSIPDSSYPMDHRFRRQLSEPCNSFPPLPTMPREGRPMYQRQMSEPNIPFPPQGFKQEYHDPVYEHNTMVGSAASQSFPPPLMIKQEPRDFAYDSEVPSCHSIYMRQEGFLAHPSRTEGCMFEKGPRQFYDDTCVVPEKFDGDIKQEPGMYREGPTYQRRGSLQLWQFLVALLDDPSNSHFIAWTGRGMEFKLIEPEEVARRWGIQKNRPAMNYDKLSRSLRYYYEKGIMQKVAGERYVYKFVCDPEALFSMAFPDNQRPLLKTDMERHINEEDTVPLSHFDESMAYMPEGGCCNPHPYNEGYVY
Outline: as §1

Sequence: TTGGGC
- binding signal (FLI1): 1.03 fold enrichment (6-mer frequency, TF over GST control)
- binding signal (ELK1): 1.07 fold enrichment (6-mer frequency, TF over GST control)
- binding signal (GABPA): 1.01 fold enrichment (6-mer frequency, TF over GST control)
- binding signal (ERG): 1.07 fold enrichment (6-mer frequency, TF over GST control)
- binding signal (ELF1): 1.03 fold enrichment (6-mer frequency, TF over GST control)
- binding signal (EHF): 1.1 fold enrichment (6-mer frequency, TF over GST control)
- binding signal (SPI1): 1.2 fold enrichment (6-mer frequency, TF over GST control)
- binding signal (SPIB): 1.1 fold enrichment (6-mer frequency, TF over GST control)
- binding signal (ELK3): 1.21 fold enrichment (6-mer frequency, TF over GST control)
- binding signal (FEV): 1.13 fold enrichment (6-mer frequency, TF over GST control)
- binding signal (ETV5): 1.12 fold enrichment (6-mer frequency, TF over GST control)
- binding signal (SPIC): 1.07 fold enrichment (6-mer frequency, TF over GST control)
- binding signal (ELF4): 1.1 fold enrichment (6-mer frequency, TF over GST control)
- binding signal (ELK4): 1.05 fold enrichment (6-mer frequency, TF over GST control)
- binding signal (ETV2): 1.15 fold enrichment (6-mer frequency, TF over GST control)
- binding signal (ELF3): 1.18 fold enrichment (6-mer frequency, TF over GST control)
- binding signal (CRX): 1.03 fold enrichment (6-mer frequency, TF over GST control)
- binding signal (ETV1): 1.13 fold enrichment (6-mer frequency, TF over GST control)

Sequence: CCTACC
- binding signal (FLI1): 1.21 fold enrichment (6-mer frequency, TF over GST control)
- binding signal (ELK1): 1.37 fold enrichment (6-mer frequency, TF over GST control)
- binding signal (GABPA): 1.39 fold enrichment (6-mer frequency, TF over GST control)
- binding signal (ERG): 1.29 fold enrichment (6-mer frequency, TF over GST control)
- binding signal (ELF1): 1.28 fold enrichment (6-mer frequency, TF over GST control)
- binding signal (EHF): 1.33 fold enrichment (6-mer frequency, TF over GST control)
- binding signal (SPI1): 1.31 fold enrichment (6-mer frequency, TF over GST control)
- binding signal (SPIB): 1.38 fold enrichment (6-mer frequency, TF over GST control)
- binding signal (ELK3): 1.27 fold enrichment (6-mer frequency, TF over GST control)
- binding signal (FEV): 1.29 fold enrichment (6-mer frequency, TF over GST control)
- binding signal (ETV5): 1.35 fold enrichment (6-mer frequency, TF over GST control)
- binding signal (SPIC): 1.36 fold enrichment (6-mer frequency, TF over GST control)
- binding signal (ELF4): 1.4 fold enrichment (6-mer frequency, TF over GST control)
- binding signal (ELK4): 1.22 fold enrichment (6-mer frequency, TF over GST control)
- binding signal (ETV2): 1.38 fold enrichment (6-mer frequency, TF over GST control)
- binding signal (ELF3): 1.1 fold enrichment (6-mer frequency, TF over GST control)
- binding signal (CRX): 1.07 fold enrichment (6-mer frequency, TF over GST control)
- binding signal (ETV1): 1.47 fold enrichment (6-mer frequency, TF over GST control)

Reference: PMC7862700, “An all-to-all approach to the identification of sequence-specific readers for epigenetic DNA modifications on cytosine”
